Measured values reported in PubChem BioAssay (Tox21).
Records with an inconclusive call do not appear. Where a call stands in place of a potency, no number is given. Activity calls are given as the source filed them. Unless noted, the call rests on the fitted dose curve; in most records, active means well fitted curve in the direction sought with a large enough effect in the repeat runs; inconclusive means weak or mixed curves; inactive means no such curve, though single readings can be large; an effect the other way counts as inactive or inconclusive.

Legend:
[1] = qHTS assay for small molecule agonists of the p53 signaling pathway - cell viability (AID 651633; calls by dose curve;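 further: p53RE-bla HCT reporter cells with a stable beta-lactamase p53 reporter; series mostly up to about 83 µM; nearly all actives have a fitted effect of over 30% in size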)
Method in brief: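 p53RE-bla cells were treated with compound for 16 hours at 37 C. Cytotoxicity was then measured as CellTiter-Glo luminescence after 30 min at room temperature.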

[2] = qHTS assay for small molecule disruptors of the mitochondrial membrane potential - cell viability (AID 720634; calls by dose curve;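 further: human HepG2 liver cancer cells; series mostly up to about 83 µM; nearly all actives have a fitted effect of over 20% in size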)
Method in brief: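 ATP-based luminescent viability readout (CellTiter-Glo, 30 min, room temperature) in HepG2 cells multiplexed with the m-MPI membrane potential dye; compound exposure lasted 1 hr at 37 C.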

[3] = qHTS assay to test for compound auto fluorescence at 590 nm (red) in HepG2 cells (AID 720674)
Method in brief: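 Fluorescence at 590 nm emission following 540 nm excitation was recorded from HepG2 wells one hour after compound transfer, with DMSO-only wells as vehicle and Rose Bengal sodium equivalency as the scale.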

[4] = qHTS assay to test for compound auto fluorescence at 535 nm (green) in HepG2 cells (AID 720675)
[5] = qHTS assay to test for compound auto fluorescence at 460 nm (blue) in HEK293 cells (AID 720678)
Method in brief: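 Blue-channel (Ex/Em 405/460 nm) intensity measured in HEK293 cultures after overnight compound exposure at 37C; signal expressed relative to triamterene. Cells plated 2,000 per well in 10% dialyzed FBS medium and allowed 4-5 hr to attach.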

[6] = qHTS assay to test for compound auto fluorescence at 590 nm (red) in HEK293 cells (AID 720679)
Method in brief: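 Red-channel autofluorescence (Ex/Em 540/590 nm; Rose Bengal sodium reference) was measured after overnight 37C, 5% CO2 exposure of attached HEK293 cells, 2,000 per well in medium with 10% dialyzed FBS.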

[7] = qHTS assay to test for compound auto fluorescence at 460 nm (blue) in HEK293 cell free culture (AID 720681)
Method in brief: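 Compounds were added to cell-free DMEM with 10% FBS and fluorescence read directly. The blue channel used 405 nm excitation and 460 nm emission, with triamterene as the reference fluorophore.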

[8] = qHTS assay to test for compound auto fluorescence at 535 nm (green) in HEK293 cell free culture (AID 720682)
Method in brief: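 Intrinsic compound fluorescence is measured in culture medium containing 10% FBS, with excitation at 485 nm and detection at 535 nm, referenced to fluorescein.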

[9] = qHTS assay to test for compound auto fluorescence at 590 nm (red) in HEK293 cell free culture (AID 720683)
Method in brief: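 Cell-free wells of DMEM with 10% FBS received compound, and intrinsic fluorescence was read at excitation/emission 540/590 nm. Values expressed as equivalence to Rose Bengal sodium.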

[10] = qHTS assay to test for compound auto fluorescence at 590 nm (red) in HepG2 cell free culture (AID 720684)
Method in brief: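 Rose Bengal sodium served as the reference for red signal. Test compounds were dispensed into serum-containing MEM (10% FBS) without cells, and plates were read at 540/590 nm.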

[11] = qHTS assay to test for compound auto fluorescence at 535 nm (green) in HepG2 cell free culture (AID 720686)
[12] = qHTS assay to test for compound auto fluorescence at 460 nm (blue) in HepG2 cells (AID 720687)
Method in brief: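 HepG2 cells in MEM with 10% FBS, attached overnight at 37 C, were exposed to compound or DMSO for 1 hr at 37 C, 5% CO2. Blue fluorescence was read at 405/460 nm, with triamterene as reference fluorophore.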

[13] = qHTS assay to identify small molecule antagonists of the glucocorticoid receptor (GR) signaling pathway - cell viability counter screen (AID 720693); further: nearly all actives have a fitted effect of over 55% in size
[14] = qHTS assay to identify small molecule antagonists of the androgen receptor (AR) signaling pathway using the MDA cell line - cell viability counter screen (AID 743041; further: nearly all actives have a fitted effect of over 45% in size)
Method in brief: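 Cytotoxicity counter screen: MDA-kb2 AR-luc cells, compound + R1881, 16 h, 37C, 0% CO2; CellTiter-Fluor added at 15.5 h, fluorescence read after 30 min.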

[15] = qHTS assay to identify small molecule antagonists of the estrogen receptor alpha (ER-alpha) signaling pathway using the BG1 cell line - cell viability counter screen (AID 743081);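 further: compound given together with 17beta-estradiol as the ER stimulus; series mostly up to about 70 µM; nearly all actives have a fitted effect of over 45% in size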
[16] = biological target: Aromatase (Homo sapiens) (UniProt P11511); assay: qHTS assay to identify aromatase inhibitors (AID 743083); further: nearly all actives have a fitted effect of over 55% in size; further: potency means the concentration at half of the fitted maximal effect
Aromatase (Homo sapiens), sequence (P11511 whole entry, looked up): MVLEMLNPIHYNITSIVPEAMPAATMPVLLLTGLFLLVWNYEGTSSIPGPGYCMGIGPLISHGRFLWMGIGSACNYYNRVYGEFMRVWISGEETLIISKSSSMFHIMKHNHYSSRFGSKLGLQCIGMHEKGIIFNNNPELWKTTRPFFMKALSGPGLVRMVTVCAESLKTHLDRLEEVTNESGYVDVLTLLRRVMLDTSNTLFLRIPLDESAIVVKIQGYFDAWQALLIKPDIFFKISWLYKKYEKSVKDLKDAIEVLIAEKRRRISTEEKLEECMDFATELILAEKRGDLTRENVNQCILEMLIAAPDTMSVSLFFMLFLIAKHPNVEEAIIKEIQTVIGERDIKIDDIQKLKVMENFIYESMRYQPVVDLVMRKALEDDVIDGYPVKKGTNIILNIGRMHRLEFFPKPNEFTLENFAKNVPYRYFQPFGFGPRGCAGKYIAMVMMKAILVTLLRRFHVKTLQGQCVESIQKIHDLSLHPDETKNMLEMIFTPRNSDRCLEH

[17] = qHTS assay to identify aromatase inhibitors - cell viability counter screen (AID 743084);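 further: cells stimulated with testosterone during compound exposure; nearly all actives have a fitted effect of over 55% in size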
[18] = biological target: Aryl hydrocarbon receptor (Homo sapiens) (UniProt P35869); assay: qHTS assay to identify small molecule that activate the aryl hydrocarbon receptor (AhR) signaling pathway (AID 743085); further: nearly all actives have a fitted effect of over 15% in size; further: potency means the concentration at half of the fitted maximal effect
Aryl hydrocarbon receptor (Homo sapiens), sequence (P35869 whole entry, looked up): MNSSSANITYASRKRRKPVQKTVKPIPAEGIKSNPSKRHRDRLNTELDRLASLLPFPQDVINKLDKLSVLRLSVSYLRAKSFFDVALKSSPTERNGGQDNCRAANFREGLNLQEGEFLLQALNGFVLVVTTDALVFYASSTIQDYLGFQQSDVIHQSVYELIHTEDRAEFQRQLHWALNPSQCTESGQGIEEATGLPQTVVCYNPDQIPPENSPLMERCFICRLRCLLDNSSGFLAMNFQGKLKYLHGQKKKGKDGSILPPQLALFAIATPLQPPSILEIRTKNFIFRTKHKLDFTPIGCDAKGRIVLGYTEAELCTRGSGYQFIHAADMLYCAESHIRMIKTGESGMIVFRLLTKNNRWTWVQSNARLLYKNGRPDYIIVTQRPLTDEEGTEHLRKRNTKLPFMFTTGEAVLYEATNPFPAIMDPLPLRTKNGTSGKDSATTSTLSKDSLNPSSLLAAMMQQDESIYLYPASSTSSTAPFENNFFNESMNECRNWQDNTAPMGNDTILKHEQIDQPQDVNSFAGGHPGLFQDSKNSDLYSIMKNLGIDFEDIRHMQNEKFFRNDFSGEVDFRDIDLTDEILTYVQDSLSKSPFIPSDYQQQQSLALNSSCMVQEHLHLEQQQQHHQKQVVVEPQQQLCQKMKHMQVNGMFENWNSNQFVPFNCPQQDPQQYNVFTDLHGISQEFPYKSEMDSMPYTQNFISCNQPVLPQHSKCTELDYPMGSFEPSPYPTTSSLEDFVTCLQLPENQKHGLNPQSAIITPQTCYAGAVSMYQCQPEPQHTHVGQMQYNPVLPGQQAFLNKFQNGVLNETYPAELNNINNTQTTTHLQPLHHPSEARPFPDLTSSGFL
Method in brief: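 Reporter assay in engineered HepG2 line HG2L7.5c1, whose plasmid carries twenty dioxin responsive elements upstream of firefly luciferase. Treatment lasted 24 h at 37C; ONE-Glo luminescence gauged induction.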

[19] = qHTS assay to identify small molecule that activate the aryl hydrocarbon receptor (AhR) signaling pathway - cell viability counter screen (AID 743086);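 further: HepG2 liver cells carrying the AhR DRE luciferase reporter; series mostly up to about 70 µM; nearly all actives have a fitted effect of over 45% in size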
Method in brief: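 HepG2-AhR-luc (HG2L7.5c1) cells, 4000/well, treated 24 h at 37 C with compound; viability measured as CellTiter-Fluor fluorescence after 30 min in the same wells as the luciferase read.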

[20] = qHTS assay to identify small molecule phospholipidosis (PLD) inducers (AID 1259344; active means well fitted curve in the direction sought with a large enough effect; an effect the other way counts as inactive or inconclusive)
Method in brief: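 Read-out is LipidTOX Red fluorescence (ex 595/em 615) imaged in HepG2 cells after 24 h compound exposure at 37 C, with Hoechst nuclear counterstain (ex 352/em 461) allowing per-cell normalisation.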

Compound	Potency [1]	Potency [2]	outcome [3]	Potency [4]	Potency [5]	outcome [6]	Potency [7]	Potency [8]	outcome [9]	outcome [10]	Potency [11]	Potency [12]	Potency [13]	Potency [14]	Potency [15]	Potency [16]	Potency [17]	Potency [18]	Potency [19]	Potency [20]
Clc1ccc2c(c1)C(c1ccccc1)=NCc1nncn1-2	inactive	inactive	inactive	inactive	inactive	inactive	inactive	inactive	inactive	inactive	inactive	inactive	inactive	inactive	inactive	inactive	inactive	inactive	inactive	inactive
C[C@]12CC[C@H](OS(=O)(=O)O)CC1=CC[C@@H]1[C@@H]2CC[C@]2(C)C(=O)CC[C@@H]12	inactive	inactive	inactive	inactive	inactive	inactive	inactive	inactive	inactive	inactive	inactive	inactive	inactive	inactive	inactive	inactive	inactive	inactive	inactive	inactive
CCC1C(C)=NN=C(c2ccc(OC)c(OC)c2)c2cc(OC)c(OC)cc21 (configuration not stated)	inactive	inactive	inactive	inactive	inactive	inactive	inactive	inactive	inactive	inactive	inactive	inactive	–	inactive	inactive	inactive	inactive	inactive	inactive	inactive
CCC1(c2ccccc2)C(=O)NC(=O)N(C(=O)c2ccccc2)C1=O (configuration not stated)	inactive	inactive	inactive	inactive	inactive	inactive	inactive	inactive	inactive	inactive	inactive	inactive	inactive	inactive	–	inactive	inactive	inactive	inactive	inactive
C[C@]12CCC(=O)C=C1C=C[C@@H]1[C@@H]2CC[C@@]2(C)[C@H]1CC[C@@]2(O)CCC(=O)O	inactive	inactive	inactive	inactive	inactive	inactive	inactive	inactive	inactive	inactive	inactive	inactive	inactive	inactive	inactive	inactive	inactive	inactive	inactive	inactive
CCC/C=C/C=C/C(=O)O[C@H]1/C(=C/C(=O)OC)C[C@H]2C[C@H]([C@@H](C)O)OC(=O)C[C@H](O)C[C@@H]3C[C@H](OC(C)=O)C(C)(C)[C@](O)(C[C@@H]4C/C(=C/C(=O)OC)C[C@H](/C=C/C(C)(C)[C@]1(O)O2)O4)O3	inactive	inactive	inactive	inactive	inactive	inactive	inactive	inactive	inactive	inactive	inactive	inactive	inactive	inactive	inactive	inactive	inactive	inactive	inactive	inactive
Cc1cccc(C(C)c2cnc[nH]2)c1C (configuration not stated)	inactive	inactive	inactive	inactive	inactive	inactive	inactive	inactive	inactive	inactive	inactive	inactive	inactive	inactive	inactive	29.8 µM (active)	inactive	11.9 µM (active)	inactive	inactive
C=CC[C@]1(O)CC[C@H]2[C@@H]3CCC4=CCCC[C@@H]4[C@H]3CC[C@@]21C	inactive	inactive	inactive	inactive	inactive	inactive	inactive	inactive	inactive	inactive	inactive	inactive	inactive	inactive	inactive	–	inactive	inactive	inactive	inactive
